Results from PubChem BioAssay AID1671202 (University of Kansas High Throughput Screening Laboratory, 2021).
Values joined by “and” are separate entries in the source; they are usually repeats but may differ in a detail not shown here. Identical values can stand only once. In all, about 190,000 compounds went through this assay and about 6,900 (3.6%) were called active. No stated cut-off is given here; in the data, active means inhibition above about 50%; inactive means the rest. Only a selection was taken, and actives are over-represented in it overall. More than one record can exist for a structure, and the calls need not agree.

Each molecule was assayed against Huntingtin (Homo sapiens) (UniProt P42858) (assay: mutant huntingtin-calmodulin interaction inhibitors – biochemical, AlphaScreen, primary screen (AID 1671202;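 further: 0% = both proteins with DMSO and 100% = one protein alone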)). Conditions: AlphaScreen His-mHTT/GST-CaM binding, luminescence; at 15 µM, stronger effect = higher value.
Sequence of Huntingtin (Homo sapiens) (P42858 whole entry, looked up, stated change not applied): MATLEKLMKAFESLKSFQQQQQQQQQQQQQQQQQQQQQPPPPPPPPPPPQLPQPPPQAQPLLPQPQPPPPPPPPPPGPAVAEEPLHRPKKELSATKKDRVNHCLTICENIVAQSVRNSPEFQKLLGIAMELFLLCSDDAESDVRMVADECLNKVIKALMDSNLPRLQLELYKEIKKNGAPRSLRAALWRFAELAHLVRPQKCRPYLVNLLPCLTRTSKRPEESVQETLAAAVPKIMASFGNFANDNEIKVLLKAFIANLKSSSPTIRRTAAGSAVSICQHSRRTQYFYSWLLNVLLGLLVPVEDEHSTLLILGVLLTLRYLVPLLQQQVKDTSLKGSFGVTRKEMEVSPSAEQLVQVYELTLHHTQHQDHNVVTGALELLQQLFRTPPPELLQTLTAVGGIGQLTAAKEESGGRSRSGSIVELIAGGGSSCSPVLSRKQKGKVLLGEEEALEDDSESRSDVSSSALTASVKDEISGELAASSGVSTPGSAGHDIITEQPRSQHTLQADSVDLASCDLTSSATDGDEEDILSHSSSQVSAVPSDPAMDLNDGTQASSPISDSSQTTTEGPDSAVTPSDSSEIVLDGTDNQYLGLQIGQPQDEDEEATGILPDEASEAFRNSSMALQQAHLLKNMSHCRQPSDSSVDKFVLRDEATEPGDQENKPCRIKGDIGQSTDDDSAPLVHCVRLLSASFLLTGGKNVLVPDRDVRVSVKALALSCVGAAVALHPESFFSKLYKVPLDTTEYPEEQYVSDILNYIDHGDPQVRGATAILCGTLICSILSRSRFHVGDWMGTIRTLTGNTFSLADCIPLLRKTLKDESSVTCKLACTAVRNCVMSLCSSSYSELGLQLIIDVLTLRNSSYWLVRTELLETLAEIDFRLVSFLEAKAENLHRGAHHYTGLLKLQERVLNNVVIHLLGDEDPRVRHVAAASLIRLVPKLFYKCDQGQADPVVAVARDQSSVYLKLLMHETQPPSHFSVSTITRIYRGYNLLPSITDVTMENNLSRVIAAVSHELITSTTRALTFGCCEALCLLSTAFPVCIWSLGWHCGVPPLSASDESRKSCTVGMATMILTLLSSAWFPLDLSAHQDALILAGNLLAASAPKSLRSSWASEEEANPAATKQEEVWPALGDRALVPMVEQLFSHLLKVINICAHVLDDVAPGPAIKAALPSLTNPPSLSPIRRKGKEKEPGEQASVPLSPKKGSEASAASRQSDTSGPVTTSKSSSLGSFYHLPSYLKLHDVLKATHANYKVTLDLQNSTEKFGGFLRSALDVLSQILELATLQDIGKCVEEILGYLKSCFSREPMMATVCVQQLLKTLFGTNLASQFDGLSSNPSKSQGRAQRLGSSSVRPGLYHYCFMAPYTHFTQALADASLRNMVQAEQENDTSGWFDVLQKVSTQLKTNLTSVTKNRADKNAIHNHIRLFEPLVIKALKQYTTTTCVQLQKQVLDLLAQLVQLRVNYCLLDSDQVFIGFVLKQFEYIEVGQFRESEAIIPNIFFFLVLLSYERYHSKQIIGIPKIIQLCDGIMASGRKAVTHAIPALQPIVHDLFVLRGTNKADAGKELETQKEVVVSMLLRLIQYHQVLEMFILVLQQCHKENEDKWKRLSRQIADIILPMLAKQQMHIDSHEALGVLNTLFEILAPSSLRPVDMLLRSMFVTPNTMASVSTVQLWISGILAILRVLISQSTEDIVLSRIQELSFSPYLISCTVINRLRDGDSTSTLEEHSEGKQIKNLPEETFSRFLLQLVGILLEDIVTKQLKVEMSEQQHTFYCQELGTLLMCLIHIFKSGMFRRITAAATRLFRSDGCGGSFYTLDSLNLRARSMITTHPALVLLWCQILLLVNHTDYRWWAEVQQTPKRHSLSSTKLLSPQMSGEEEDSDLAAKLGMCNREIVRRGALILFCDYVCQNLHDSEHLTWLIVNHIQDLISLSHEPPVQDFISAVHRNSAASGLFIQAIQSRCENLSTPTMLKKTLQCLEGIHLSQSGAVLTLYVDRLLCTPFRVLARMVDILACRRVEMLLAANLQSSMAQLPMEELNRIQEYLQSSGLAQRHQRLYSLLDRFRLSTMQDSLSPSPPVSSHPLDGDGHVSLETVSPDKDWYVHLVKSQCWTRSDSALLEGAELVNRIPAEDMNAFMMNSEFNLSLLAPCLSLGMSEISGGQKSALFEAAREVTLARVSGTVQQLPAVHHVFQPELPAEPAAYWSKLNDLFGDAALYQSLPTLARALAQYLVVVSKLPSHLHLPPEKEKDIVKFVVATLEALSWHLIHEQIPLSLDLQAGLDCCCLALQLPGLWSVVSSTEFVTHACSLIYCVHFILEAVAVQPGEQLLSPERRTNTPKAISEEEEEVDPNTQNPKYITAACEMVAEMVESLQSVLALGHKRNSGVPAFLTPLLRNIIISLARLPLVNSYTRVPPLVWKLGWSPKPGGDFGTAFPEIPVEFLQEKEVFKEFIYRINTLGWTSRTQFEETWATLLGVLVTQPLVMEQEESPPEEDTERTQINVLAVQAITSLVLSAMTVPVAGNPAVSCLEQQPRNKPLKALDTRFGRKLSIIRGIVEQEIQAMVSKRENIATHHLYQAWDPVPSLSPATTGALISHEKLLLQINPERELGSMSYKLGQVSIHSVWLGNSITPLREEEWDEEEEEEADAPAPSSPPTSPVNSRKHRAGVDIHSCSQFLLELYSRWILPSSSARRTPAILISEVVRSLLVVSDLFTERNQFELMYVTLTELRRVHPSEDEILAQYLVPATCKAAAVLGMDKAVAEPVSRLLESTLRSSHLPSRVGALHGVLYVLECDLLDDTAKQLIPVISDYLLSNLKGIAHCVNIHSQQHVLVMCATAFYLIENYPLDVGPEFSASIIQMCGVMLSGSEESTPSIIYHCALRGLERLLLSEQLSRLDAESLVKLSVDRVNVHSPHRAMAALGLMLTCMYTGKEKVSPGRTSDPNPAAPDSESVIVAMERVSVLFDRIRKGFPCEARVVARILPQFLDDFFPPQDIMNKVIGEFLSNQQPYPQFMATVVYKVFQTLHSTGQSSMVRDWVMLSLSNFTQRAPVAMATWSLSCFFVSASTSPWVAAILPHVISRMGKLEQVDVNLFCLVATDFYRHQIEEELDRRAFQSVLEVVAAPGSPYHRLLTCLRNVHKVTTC
`COc1ccc(N2CCN(CC(O)COc3ccc(C(C)=O)cc3)CC2)cc1` (stereo unspecified) was tested, and the inhibition was 3.7% (inactive). In the case of `COCC(=O)N1CCCC(c2ccnc(-c3ccccc3)n2)C1` (stereo unspecified), the inhibition is reported as -3.3% (inactive). With `Cn1cccc1CN(C(=O)Nc1ccccc1Cl)C1CC1` the inhibition was 22% (inactive). In the case of `Cc1[nH]nc(-c2ccsc2)c1NC(=O)Cc1ccccc1`, the inhibition is reported as -4% (inactive). For `O=C(Cc1csc(NC(=O)C2CCCC2)n1)Nc1ccc2c(c1)Cc1ccccc1-2`, the inhibition was -7.6% (inactive). `Cc1n[nH]c(C)c1S(=O)(=O)N1CCC(C(=O)Nc2ccc(Br)cc2)CC1` was tested, and the inhibition was -8% (inactive). For `CC(C)NC(=O)N1CCCC(c2cccc(C(=O)N3CCN(c4ccccc4)CC3)c2)C1` (stereo unspecified), the inhibition was 51.8% (active). `CCCCN1CCN(C(=O)c2cn3cc(C)ccc3n2)CC1` was tested, and the inhibition was 0.1% (inactive). `Cc1c(C)n(Cc2ccccc2)c2ccc(C(=O)N3CCN(C(=O)c4ccccc4)CC3)cc12` was tested, and the inhibition was 99% (active). With `Cc1ccc(C2=CC(c3ccc(Br)cc3)n3ncnc3N2)cc1` (stereo unspecified) the inhibition was 7% (inactive). In the case of `Cc1cc(NC(=O)N2CC3CCCN3c3ccccc32)ccc1Br` (stereo unspecified), the inhibition is reported as 87% (active). For `N#C/C(=C\c1cccn1-c1ccc([N+](=O)[O-])cc1)c1nn(CCO)c(N)c1C#N`, the inhibition was -2.4% (inactive) and 4% (inactive). For `C1=C(N2CCOCC2)/C(=C/c2nc3ccccc3[nH]2)CC1`, the inhibition was 67.1% (active). With `COc1ccc(OC)c(NC(=O)c2c(NCc3ccc(C)o3)sc3c2CCC3)c1` the inhibition was 7.9% (inactive). `CCOC(=O)c1c(NC(=O)c2ccc([N+](=O)[O-])s2)sc2c1CCCC2` was tested, and the inhibition was -0.8% (inactive). `CC1(C)CC(=O)C2=C(C1)Nc1ccccc1NC2c1ccc(Br)cc1` (stereo unspecified) was tested, and the inhibition was 3.9% (inactive). With `COc1ccc(CNC(=O)C2CC(=O)N(c3ccc(OCc4ccc(F)cc4)cc3)C2)cc1` (stereo unspecified) the inhibition was -13.8% (inactive). In the case of `Cc1ccc(C(=O)COc2ccccc2Cl)cc1C`, the inhibition is reported as -114% (inactive). `CNCC(=O)N1N=C(c2cccn2C)CC1c1ccccc1` (stereo unspecified) was tested, and the inhibition was 8.9% (inactive). In the case of `CCC(=O)Oc1ccc2c(C)c(-c3ccccc3)c(=O)oc2c1`, the inhibition is reported as -4.1% (inactive). With `CCOC(=O)c1ccc(OCC2c3cc(OC)c(OC)cc3CCN2C(=O)c2ccccc2OC)cc1` (stereo unspecified) the inhibition was 34.4% (inactive). `CCOC(=O)C1CCCN(CC(O)COC2CC3CCC2(C)C3(C)C)C1` (stereo unspecified) was tested, and the inhibition was 6.9% (inactive). For `COC(=O)c1cccc(NC(=O)N2CCc3c(nc4cc(-c5ccccc5)[nH]n4c3=O)C2)c1`, the inhibition was 7.79% (inactive). In the case of `O=C(NCCn1ncccc1=O)c1cc(C2CC2)on1`, the inhibition is reported as -8.3% (inactive). With `O=C(NCc1ccccn1)C1CN(C(=O)c2ccncc2)CC12CCCCC2` (stereo unspecified) the inhibition was -2.9% (inactive). For `O=C(c1ccc2c(c1)OCO2)N1CCOCC1`, the inhibition was 1% (inactive). `CCCC1c2cccn2CCN1C(=O)Nc1ccccc1C` (stereo unspecified) was tested, and the inhibition was 6.33% (inactive). With `COc1ccc(NC(=O)c2cc(S(=O)(=O)NCCc3ccc(Cl)cc3)ccc2F)cc1` the inhibition was 20% (inactive). `CC1(C)CC(=O)C2=C(C1)Nc1ccc3ncccc3c1C2c1ccccc1C(F)(F)F` (stereo unspecified) was tested, and the inhibition was 4% (inactive). With `Cc1nc2c(c(NCC3CCCO3)n1)CCC2` (stereo unspecified) the inhibition was -7.6% (inactive). In the case of `CCCN(CCC)CCCNC(=O)CSc1nc2nc(C)c(Cc3ccccc3)c(C)n2n1`, the inhibition is reported as 7% (inactive). `Oc1c(C(Nc2ccccn2)c2cccnc2)ccc2cccnc12` (stereo unspecified) was tested, and the inhibition was 100% (active). With `CCc1ccc(S(=O)(=O)N=C2C=C(Br)C(=O)c3ccccc32)cc1` the inhibition was 38% (inactive). `Cc1cc(S(=O)(=O)NCc2cccnc2)c(Cl)cc1Cl` was tested, and the inhibition was -3.6% (inactive). With `CC(C)N1C/C(=C\c2ccsc2)C(=O)/C(=C/c2ccsc2)C1` the inhibition was 45% (inactive). With `COc1ccc(C(=O)Nc2ccc(-n3nncc3-c3ccccc3)cc2)c(OC)c1` the inhibition was 31% (inactive). In the case of `COc1ccc(O)c(C(=O)CC(=O)c2cccc(F)c2)c1`, the inhibition is reported as 58.1% (active). `CCC(CC)NC(=O)C1CCc2nc(N3CCN(C(C)=O)CC3)sc2C1` (stereo unspecified) was tested, and the inhibition was 11.6% (inactive). `CCOc1ccc(CN2C(=O)CCC2(C)C(=O)NC2CCCC(C)C2C)cc1` (stereo unspecified) was tested, and the inhibition was -9% (inactive). `Oc1c(C(Nc2ccccn2)c2ccc(OC(F)F)cc2)ccc2cccnc12` (stereo unspecified) was tested, and the inhibition was 97% (active). In the case of `O=C(Nc1cccn2cnnc12)c1ccccn1`, the inhibition is reported as 62% (active). For `Cc1ccc2c(c1)C(=O)NC1(CCN(C(=O)c3ccc(C(F)(F)F)cc3)CC1)N2C`, the inhibition was 4.4% (inactive). In the case of `COc1ccccc1C1=NN(C(=O)CN2CCCCC2)C(c2ccc(C)cc2)C1` (stereo unspecified), the inhibition is reported as 8.3% (inactive). In the case of `CCOc1cc(C=C2C(=O)OC(C)(c3ccccc3)OC2=O)ccc1O` (stereo unspecified), the inhibition is reported as 7% (inactive). With `CNC(=O)c1c(NC(=O)c2ccc(Br)s2)sc(C)c1C` the inhibition was -10.4% (inactive). In the case of `C[C@H]1COc2cc(N3CCSCC3)ccc2S(=O)(=O)N1`, the inhibition is reported as -12% (inactive). In the case of `CCc1ccccc1NC(=O)c1cc2n(n1)CCCN(Cc1ccc(F)cc1)C2=O`, the inhibition is reported as -3.32% (inactive). In the case of `O=C(c1ccc(F)cc1)N1CCC(n2nc(-c3ccsc3)ccc2=O)CC1`, the inhibition is reported as 93.2% (active). In the case of `Cc1ccc(SCC(=O)N2CCN(C)CC2)cc1`, the inhibition is reported as 0.5% (inactive). With `COc1ccc(C(=O)N2CCOC(COc3ccc(C)cc3)C2)cc1` (stereo unspecified) the inhibition was 4.7% (inactive). `CCOCCCNC(=O)N1CCc2cn(C)c3cccc(c23)C1` was tested, and the inhibition was 4.99% (inactive). With `Cc1cccc(-c2cc(C3CCN(S(=O)(=O)c4ccc(C#N)cc4)CC3)[nH]n2)c1` the inhibition was 9.71% (inactive). For `COc1cc(OC)c(N2C=C(C#N)S(=O)(=O)c3ccc(F)cc32)cc1Cl`, the inhibition was -0.3% (inactive). With `CC(C)c1nc2c(NC(=O)C3CC3)cccn2n1` the inhibition was -7.5% (inactive). In the case of `O=C1NN=C(c2ccccc2)/C1=C/c1ccc(-c2ccc(Cl)cc2)o1`, the inhibition is reported as 61% (active). With `CCOC(=O)c1ccc(Oc2coc3c4c(ccc3c2=O)OCN(C2CCS(=O)(=O)C2)C4)cc1` (stereo unspecified) the inhibition was 6.6% (inactive). `COc1ccc(C(=O)C=Cc2ccc(C)cc2)c(OC(=O)c2ccco2)c1` was tested, and the inhibition was 17% (inactive). With `Cc1ccccc1-n1cnc(C(=O)NCCC(C)C)n1` the inhibition was -3% (inactive). For `CCOc1ccc(-n2c(SCC(=O)NC3CCCCC3)nc3n[nH]c(C)c3c2=N)cc1`, the inhibition was 10% (inactive). With `O=C(NC(Nc1cccc([N+](=O)[O-])c1)C(Cl)(Cl)Cl)c1ccc(Br)cc1` (stereo unspecified) the inhibition was 76% (active). In the case of `O=C1OC(c2ccccc2)=C/C1=C/c1cccn1-c1cccc([N+](=O)[O-])c1`, the inhibition is reported as 77% (active). `Cc1ccccc1-n1ccn(CC(=O)NCc2ccco2)c(=O)c1=O` was tested, and the inhibition was 1% (inactive). `Fc1cnc(N2CCOCC2)nc1NCc1ccccc1` was tested, and the inhibition was 0.7% (inactive). For `CN1CCN(c2cc(C(=O)O)c3cc(F)ccc3n2)CC1`, the inhibition was 3.5% (inactive). With `COc1ccccc1CCC(=O)N1CCCn2nc(-c3cccc(C)c3)cc2C1` the inhibition was 68.3% (active). In the case of `COCCN=C1Nc2ccccc2NC12CCCN(C(=O)Nc1cccc(OC)c1)C2` (stereo unspecified), the inhibition is reported as 99.8% (active). `Cc1cccc(-n2nnc(C(=O)NCCN3CCCC3)c2N)c1` was tested, and the inhibition was 2% (inactive). In the case of `COc1ccc(-c2nc(-c3cccc(-c4ccnn4C)c3)no2)cc1F`, the inhibition is reported as -14.7% (inactive). `O=C(O)/C(=C\c1cccc([N+](=O)[O-])c1)NC(=O)c1ccco1` was tested, and the inhibition was -2.8% (inactive). For `Cc1ccc(NC(=O)NCCC2CCN(S(=O)(=O)c3ccc(F)cc3)CC2)c(C)c1`, the inhibition was 42.8% (inactive). For `CC1(C)CC(=O)C2=C(C1)NC1=C(C(=O)c3ccccc31)C2c1ccc(OCc2ccccc2)cc1` (stereo unspecified), the inhibition was 100% (active). In the case of `O=C(Nc1cc([N+](=O)[O-])ccc1Cl)c1ncn[nH]1`, the inhibition is reported as 4% (inactive). `CSc1nc(SC)c2c3c(sc2n1)CSC(C)(C)C3` was tested, and the inhibition was 2% (inactive). For `NS(=O)(=O)c1ccc(Nc2nc(-c3ccccc3)cs2)cc1`, the inhibition was 21% (inactive). `O=C(CSc1ccccn1)c1ccc(Br)cc1` was tested, and the inhibition was -42.4% (inactive). In the case of `Cc1ccc([C@H]2C[C@H](O)[C@@H](n3cc(COC(=O)c4ccccc4)nn3)CN2CC2CCCCC2)cc1`, the inhibition is reported as 23.1% (inactive). With `O=C(Nc1ccccc1-c1nc2ccccc2[nH]1)c1ccccc1Br` the inhibition was 51% (active). In the case of `O=C(Nc1ccc(Cl)c(C(=O)O)c1)c1ncn[nH]1`, the inhibition is reported as 18.5% (inactive) and 57% (active). In the case of `COCCc1noc(COC2CCCN(C(=O)c3ccccn3)C2)n1` (stereo unspecified), the inhibition is reported as -8.61% (inactive). In the case of `CCCCCCN1C[C@H](O)[C@@H](n2cc(C3CC3)nn2)C[C@@H]1c1ccc(Cl)cc1`, the inhibition is reported as 72.7% (active). In the case of `Cc1ccc(C)c(N=c2oc3ccccc3cc2C(=O)Nc2nccs2)c1`, the inhibition is reported as -4% (inactive). In the case of `OC(COc1ccccc1Br)CN1CCN(Cc2ccccc2)CC1` (stereo unspecified), the inhibition is reported as -4% (inactive). For `CC(NC(=O)CN1CCOCC1)C1CC1` (stereo unspecified), the inhibition was -8.9% (inactive). In the case of `CCN(Cc1ccccc1)C(=O)c1ccccc1Cl`, the inhibition is reported as -7.8% (inactive). In the case of `O=C1NC(c2ccncc2)Nc2sc3c(c21)CCCC3` (stereo unspecified), the inhibition is reported as 16% (inactive). For `C=CCSC1=C(C#N)C(c2ccco2)C(C(=O)Nc2ccccc2OC)=C(C)N1` (stereo unspecified), the inhibition was 8% (inactive). In the case of `CC1CC(C)CN(CC(O)COc2ccc(C34CC5CC(CC(C5)C3)C4)cc2)C1` (stereo unspecified), the inhibition is reported as 65.1% (active). In the case of `COc1cccc(NC(=O)c2cc3cc4cc(OC)ccc4nc3s2)c1`, the inhibition is reported as 7% (inactive). In the case of `CCCCCCN1C[C@@H](O)[C@H](n2cc(COC(=O)c3ccccc3)nn2)C[C@@H]1c1ccc(Cl)cc1`, the inhibition is reported as -4.7% (inactive). In the case of `CCCCN(C)Cc1c(O)ccc2c1OC(=Cc1cc(OC)c(OC)c(OC)c1)C2=O`, the inhibition is reported as -3.1% (inactive). With `COc1ccc(C(=O)Nc2ccccc2F)cc1OC` the inhibition was -1.2% (inactive). For `O=C(CCn1c(=O)c2sccc2n(Cc2cccc(Cl)c2)c1=O)NCc1ccccc1`, the inhibition was -2% (inactive). For `CCc1ccc(OCC(O)CN2CCN(c3ccccc3F)CC2)cc1` (stereo unspecified), the inhibition was -21.8% (inactive). `CCOc1cccc(-c2cc(C(=O)NCCN3CCOCC3)c3ccccc3n2)c1` was tested, and the inhibition was 11.4% (inactive). For `COc1ccc2oc(=O)c(-c3csc(Nc4cccc(C(C)=O)c4)n3)cc2c1`, the inhibition was 2% (inactive). In the case of `Cc1ccc2oc(C3Nc4ccccc4NC4=C3C(=O)CC(c3cccs3)C4)cc(=O)c2c1` (stereo unspecified), the inhibition is reported as 4.8% (inactive) and 92% (active).
